Screen size: about 94,000 compounds; about 6,200 (6.6%) were called active. Inconclusive results (about 31%) are left out. Calls follow the shape of the dose curve; as a rule, active = well fitted inhibition curve with a large enough effect; inconclusive = small, poorly fitted or top-dose-only effect; inactive = flat fitted curve, though single readings scatter. The list comes from a sample in which actives are over-represented; it also holds similar structures and randomly drawn compounds. A call without a number means that no potency is given here.
Test: Cytotoxic Profiling in HEK 293 Cell Line of Diverse Libraries Using Quantitative High-Throughput Screening; also: nearly all actives have a fitted effect of over 60% in size
Conditions: HEK 293 viability, ATP luminescence (CellTiter-Glo), 48-72 h; series mostly up to 115 µM
Summary of the method: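 HEK 293 cells seeded at 250 cells/well were exposed to compound for 48 or 72 hr at 37 degree Celsius. Viability taken as ATP content by CellTiter-Glo luminescence.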
Potency is read from the fitted curve at half-maximal effect.

Row | SMILES | Potency
1 | Cc1nnc2n1C(C)CN(C(=O)CCCc1nc(-c3ccncc3)no1)C2 (stereo not drawn) | inactive
2 | COc1cccc(C(=O)N2CCc3nc(C(C)C)nc(-c4ccc(Cl)cc4)c3C2)c1 | 89.1 µM (active)
3 | COc1ccc2c(c1)CCc1c-2n[nH]c1C(=O)N1CCC(c2noc(COc3ccc(C)cc3)n2)CC1 | 22.4 µM (active)
4 | CCCN1C(=O)[C@H]2CC[C@@H]1CN(C(=O)c1nc(-c3ccccc3)[nH]c1C)C2 | inactive
5 | CN(Cc1cccn1C)Cc1ccnn1C | 100 µM (active)
6 | Cc1ccccc1S(=O)(=O)N1CCN(C(=O)N2CC3CC(C2)[C@H]2CCCC(=O)N2C3)CC1 (stereo partly drawn) | inactive
7 | CC(=O)NCCC(=O)N1Cc2ccccc2CC2(CCCCN2CC2CCNC2)C1 (stereo not drawn) | inactive
8 | COc1cccc(CC(=O)NCCc2noc(-c3cccnc3)n2)c1 | inactive
9 | CCNC(=O)O[C@@H]1CO[C@H]2[C@@H]1OC[C@@H]2NC(=S)Nc1cccc2ccccc12 | 70.8 µM (active)
10 | COc1ccc(-c2noc(-c3nnn4c3COC(c3ccc(OC)cc3)C4)n2)cc1 (stereo not drawn) | inactive
11 | CC(C)OCCCNC(=O)c1cc(-c2ccc(C(F)(F)F)cc2)nc2c1cnn2C | 44.7 µM (active)
12 | COc1cccc(CN2CCC(N3C(=O)c4c(c(C)nn4-c4ccccc4)C3C3CC3)CC2)c1 (stereo not drawn) | 35.5 µM (active)
13 | O=C(NC1CCCN(c2cc(-c3ccc(Cl)cc3)[nH]n2)C1)c1ccccc1F (stereo not drawn) | 44.7 µM (active)
14 | COc1ccc(CC(=O)N2CCC(C(=O)N3CCC(N4Cc5ccccc5C4=O)CC3)CC2)cc1 | inactive
15 | CNC(=O)[C@@H]1C[C@@H](O)CN1C1CCN(C(=O)C2(c3ccccc3)CC2)CC1 | inactive
16 | COc1ccc(CN2CCN3C(=O)N(c4ccccc4)C[C@H]3C2)cn1 | inactive
17 | CCOc1ccccc1C(=O)N1Cc2cnc(Cc3ccc(OC)cc3)nc2C1 | inactive
18 | C#CCNC(=O)C1CCN(Cc2ccccc2-c2ccccc2F)CC1 | inactive
19 | O=C1NCc2ccccc2CC12CCCCN2Cc1cccc(F)c1F (stereo not drawn) | 50.1 µM (active)
20 | Cc1cnc(CCNC(=O)c2cn(C)cn2)n1C1CC1 | inactive
21 | CC(C)C(=O)N1CC(n2cc(COc3ccc(F)cc3)nn2)C1 | inactive

Row | SMILES | Potency
22 | COc1ccccc1C(=O)N1CCC2(C1)C(=NC1CCCC1)NC(=O)N2c1cccnc1 (stereo not drawn) | inactive
23 | CCc1cc(=O)n(CC(=O)Nc2cccc(C(C)=O)c2)c(-c2ccccc2)n1 | 25.1 µM (active)
24 | Cc1ccc(C2Cn3nnc(C(=O)N4CCN(C(=O)COc5cccc(C)c5)CC4)c3CO2)cc1 (stereo not drawn) | inactive
25 | COC(=O)[C@H](Cc1ccc(OC)cc1)NC(=O)[C@H]1CN(S(=O)(=O)c2ccccc2)CCN1C(C)=O | inactive
26 | CCOC(=O)C1(Cc2ccc(F)cc2F)CCCN(Cc2cccc(OC)c2O)C1 (stereo not drawn) | 39.8 µM (active)
27 | CNC(=O)[C@@H]1C[C@@H](n2cc(CN(C)C(=O)Nc3ccc(C)c(C)c3)nn2)CN1 | inactive
28 | CC(C)CCN1CCc2c(n(Cc3cccnc3)n(-c3ccccc3)c2=O)C1 | inactive
29 | CSc1cccc(CN(C)C(=O)CC2COCCN2)c1 (stereo not drawn) | inactive
30 | COc1ccc(-c2ccnc(N[C@H]3CO[C@H]4[C@@H]3OC[C@H]4OC(=O)Nc3cccc4ccccc34)n2)cc1 | 39.8 µM (active)
31 | Cc1ncsc1C1N(C2CCN(C(=O)C3CC3)CC2)C(=O)C12CCCC2 (stereo not drawn) | inactive
32 | COc1cccc(S(=O)(=O)N2CCC(n3cnnc3C3CC3)CC2)c1 | inactive
33 | Cc1ncsc1C(=O)N1CCC2(CC1)OC(=O)N(Cc1ncccn1)C2(C)c1ccccc1 (stereo not drawn) | inactive
34 | CC(C)Nc1ncc(C(=O)NC2CCCN(CCc3ccccc3)C2)cn1 (stereo not drawn) | inactive
35 | O=C(c1cccc(N2CCNC2=O)c1)N1CC(=O)N(C2CCCCC2)CC(OCc2ccccc2)C1 (stereo not drawn) | inactive
36 | CCN(Cc1ccccc1)C(=O)CC1CCCN(c2cnn(CCOC)c(=O)c2)C1 (stereo not drawn) | inactive
37 | Cc1nonc1OCCNC1CCC2(CCNCC2)CC1 | inactive
38 | CCOc1ccc(CC(=O)N2C[C@@H](N)C[C@H]2C(=O)NC(C)C)cc1 | inactive
39 | CCn1ccc(C(=O)N2CCCC(c3noc(COC)n3)C2)n1 (stereo not drawn) | inactive
40 | COc1cccc([S+](=O)([O-])N2CCC(C(=O)N3CCC(N4CCOCC4=O)CC3)CC2)c1 | inactive
41 | COC(=O)CNC(=O)C1CCN(Cc2ccccc2-c2ccccc2F)CC1 | inactive
42 | CCCc1sc(NC(=O)C[C@H]2NC(=O)c3ccccc3NC2=O)nc1C(=O)OC | inactive

Row | SMILES | Potency
43 | COc1ccc(C(=O)N2CCCC(C(=O)N3CCCC(c4nc5ccncc5[nH]4)C3)C2)cc1 (stereo not drawn) | inactive
44 | COc1ccc(C)cc1NC(=O)CN1C(=O)NC(c2ccccc2Cl)C2=C1COC2=O (stereo not drawn) | inactive
45 | CC(=O)N[C@@H]1CN(Cc2cn[nH]c2-c2ccc(F)cc2)C[C@H]1CO | inactive
46 | CC1=C[C@@H](CN2CCN(CCO)CC2)[C@H](C(C)C)C[C@H]1Cc1nnc(-c2ccc(C)cc2)o1 | 31.6 µM (active)
47 | Cc1noc(C)c1[S+](=O)([O-])N(C)Cc1cccn1C | inactive
48 | COc1ccccc1-c1cccc(C(=O)N2CCC[C@H]2C(=O)N(C)C)c1 | inactive
49 | CS(=O)(=O)c1ccc(N2CCN(C(=O)[C@H]3CC[C@@H](N)C3)CC2)c(F)c1 | inactive
50 | O=C(NCCNC(=O)c1ccccc1F)c1ccc(-c2cccc(C(F)(F)F)c2)cc1 | inactive
51 | Cc1nn(-c2ccccc2)c2c1C(C)N(C1CCCN(C(=O)c3ccccn3)C1)C2=O (stereo not drawn) | inactive
52 | Cn1c([C@H]2CCN(C3CCOCC3)C2)nc2ccccc21 | inactive
53 | CC(=O)N1CCN(c2cc(-c3noc([C@@H]4CCCN4C4CCC4)n3)ccn2)CC1 | inactive
54 | Cc1cc(C(=O)N2CCCC(Cc3noc(-c4cccnc4)n3)C2)nn1C (stereo not drawn) | inactive
55 | Cc1cnc(CC2CCN(S(=O)(=O)c3ccc(C#N)cc3)C2)n1Cc1ccccc1 (stereo not drawn) | 44.7 µM (active)
56 | CN(CCO)CC1(O)CCCN(Cc2ccccc2F)C1=O (stereo not drawn) | inactive
57 | CCOc1ccc(NC(=O)Cn2nc3n(c2=O)CCN(Cc2ccccc2C)C3=O)cc1 | inactive
58 | CC(C)NC(=O)N1CCCC1c1noc(COc2ccc(F)cc2)n1 (stereo not drawn) | inactive
59 | COc1cc(=O)n2c(c1C(=O)Nc1ccc(Cl)c(F)c1)CCCC2 | inactive
60 | O=C(NCCCc1ccccc1)C1CCc2nnc(-c3cccc(C(F)(F)F)c3)n21 (stereo not drawn) | inactive
61 | Cc1ccc(-c2cccc(CN3CCCC(NC(=O)c4ccc(C(F)(F)F)cc4)C3)c2)cc1Cl (stereo not drawn) | inactive
62 | CCNC(=O)N1CCC(n2c(C)cnc2C2CC2)CC1 | inactive
63 | Cc1cccc(NC(=O)Cn2nc3n(c2=O)CCCC3)c1 | inactive
